# Targets with a hit are over-represented here; the source holds about 8,800 in all. About 0.5% of all pairs of compound and target were hits. Values without a mark were called inactive.
# Columns and labels:
# Assay in all cases: log2 fold change, soluble protein after heating vs DMSO (PISA); higher = thermal stabilisation; K562 lysate, 10 uM; active = over 0.2 and 3.5 SD of the protein, either way, in both replicates (recomputed)
# [1] = compound: C#Cc1cccc(Nc2ncnc3cc(OCCOC)c(OCCOC)cc23)c1 [erlotinib]
# Summary of the method: (§1)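 K562 pellets were dounce-homogenised in PBS pH 7.4 containing 1 mM MgCl2, and the crude extract, at 1 mg/mL protein, was exposed to 10 μM compound for 30 min. Aliquots were heated for 3 min across 48°C-58°C, pooled, brought to 0.5% NP-40 at 4°C and spun at 21,000xg for 90 min, with the supernatant taken as soluble protein. TMTpro 16plex LC-MS/MS with equalised channel sums quantified that protein. Values are log-two fold changes in thermal stability relative to solvent controls, taken from duplicates.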
# [2] = compound: C/C(=N\NC(=O)C1=CC(=CC=C1)S(=O)(=O)N2CCOCC2)/C3=C(C=CC(=C3)Cl)O
# Summary of the method: as §1
# [3] = compound: C1=CC(=CC=C1C2=NC3=C(N2)C=C(C=C3)C(=O)N)OC4=CC=C(C=C4)Cl
# Summary of the method: as §1
# [4] = compound: C1=CC2=C(C=CC(=C2)/C=C\3/C(=O)NC(=NCC4=CC=CS4)S3)N=C1
# Summary of the method: as §1
# [5] = compound: C1=CC2=NC=CN=C2C=C1/C=C/3\C(=O)NC(=O)S3
# Summary of the method: as §1
# [6] = compound: C1=CC=C(C=C1)C2=NC(=C(N2)C3=CC=NC=C3)C4=CC(=C(C=C4)Cl)O
# Summary of the method: as §1
# [7] = compound: C1=CC=C2C(=C1)C3=NNC4=CC=CC(=C43)C2=O
# Summary of the method: as §1
# [8] = compound: C1CCN(C1)C(=O)NC2=CC=CC(=C2)NC3=NC=C(C(=N3)NCCC4=CN=CN4)Br
# Summary of the method: as §1
# [9] = compound: C1CN(CCC1(CC2=CC=C(C=C2)Cl)N)C3=NC=NC4=C3C=CN4
# Summary of the method: as §1
# [10] = compound: C1COCCN1CCN2C3=CC=CC=C3N=C2NC(=O)C4=CC(=CC=C4)[N+](=O)[O-] [IRAK-1-4 Inhibitor I]
# Summary of the method: as §1
# Sequence of UniProt Q8NEB9 (Q8NEB9 whole entry, looked up): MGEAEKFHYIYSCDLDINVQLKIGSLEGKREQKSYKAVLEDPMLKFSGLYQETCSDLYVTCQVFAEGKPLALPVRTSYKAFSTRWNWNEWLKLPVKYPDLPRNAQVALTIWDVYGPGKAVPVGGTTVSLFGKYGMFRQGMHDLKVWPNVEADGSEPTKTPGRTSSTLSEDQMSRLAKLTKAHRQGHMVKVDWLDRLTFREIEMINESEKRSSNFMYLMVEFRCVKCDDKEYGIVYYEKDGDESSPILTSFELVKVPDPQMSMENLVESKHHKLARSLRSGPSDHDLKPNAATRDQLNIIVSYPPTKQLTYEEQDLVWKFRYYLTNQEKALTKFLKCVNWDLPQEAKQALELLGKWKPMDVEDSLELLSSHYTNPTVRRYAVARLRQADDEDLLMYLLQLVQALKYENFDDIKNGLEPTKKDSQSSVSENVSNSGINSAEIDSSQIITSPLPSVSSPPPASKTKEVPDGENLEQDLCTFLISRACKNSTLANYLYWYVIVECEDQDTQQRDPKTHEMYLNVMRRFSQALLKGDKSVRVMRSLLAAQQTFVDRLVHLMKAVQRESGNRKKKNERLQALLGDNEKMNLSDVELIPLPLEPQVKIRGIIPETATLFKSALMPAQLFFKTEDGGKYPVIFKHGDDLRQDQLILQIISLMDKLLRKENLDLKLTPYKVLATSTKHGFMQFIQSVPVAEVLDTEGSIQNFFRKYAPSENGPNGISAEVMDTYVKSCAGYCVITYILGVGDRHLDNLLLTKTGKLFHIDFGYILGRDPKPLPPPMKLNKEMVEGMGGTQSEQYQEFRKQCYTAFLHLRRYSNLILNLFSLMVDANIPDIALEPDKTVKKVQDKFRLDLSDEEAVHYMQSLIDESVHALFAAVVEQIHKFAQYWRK
# Sequence of UniProt Q9H0N5 (Q9H0N5 whole entry, looked up): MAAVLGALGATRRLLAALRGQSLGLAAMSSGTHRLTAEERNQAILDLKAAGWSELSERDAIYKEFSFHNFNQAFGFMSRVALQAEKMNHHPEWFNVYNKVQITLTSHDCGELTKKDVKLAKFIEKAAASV
# Sequence of UniProt Q05397 (Q05397 whole entry, looked up): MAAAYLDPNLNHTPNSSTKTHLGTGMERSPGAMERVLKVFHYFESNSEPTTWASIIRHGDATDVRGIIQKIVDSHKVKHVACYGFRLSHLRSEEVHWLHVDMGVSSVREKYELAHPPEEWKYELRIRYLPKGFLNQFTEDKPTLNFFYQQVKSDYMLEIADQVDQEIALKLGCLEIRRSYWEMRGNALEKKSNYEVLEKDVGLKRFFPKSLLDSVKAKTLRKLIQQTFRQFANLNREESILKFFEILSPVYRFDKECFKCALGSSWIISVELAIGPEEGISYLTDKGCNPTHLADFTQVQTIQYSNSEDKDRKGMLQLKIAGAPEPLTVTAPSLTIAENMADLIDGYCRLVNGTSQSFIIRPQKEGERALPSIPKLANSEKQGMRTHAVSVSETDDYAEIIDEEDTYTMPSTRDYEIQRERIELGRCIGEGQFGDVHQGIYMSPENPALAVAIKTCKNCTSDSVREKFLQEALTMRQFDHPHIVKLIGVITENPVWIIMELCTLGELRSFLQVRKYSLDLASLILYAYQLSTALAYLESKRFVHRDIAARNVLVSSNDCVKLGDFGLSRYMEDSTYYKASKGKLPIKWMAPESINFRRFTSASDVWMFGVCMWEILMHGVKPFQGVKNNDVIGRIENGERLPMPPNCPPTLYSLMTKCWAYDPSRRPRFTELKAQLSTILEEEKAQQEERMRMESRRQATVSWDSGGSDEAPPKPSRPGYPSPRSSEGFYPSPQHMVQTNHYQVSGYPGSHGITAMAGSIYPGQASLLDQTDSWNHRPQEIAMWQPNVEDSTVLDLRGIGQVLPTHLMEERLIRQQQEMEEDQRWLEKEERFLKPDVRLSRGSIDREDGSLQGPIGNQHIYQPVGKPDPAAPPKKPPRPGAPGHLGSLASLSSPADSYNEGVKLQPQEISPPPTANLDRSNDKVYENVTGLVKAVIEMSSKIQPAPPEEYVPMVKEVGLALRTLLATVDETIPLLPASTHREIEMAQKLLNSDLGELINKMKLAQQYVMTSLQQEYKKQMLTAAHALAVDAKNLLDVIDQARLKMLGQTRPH
# Sequence of UniProt P49643 (P49643 whole entry, looked up): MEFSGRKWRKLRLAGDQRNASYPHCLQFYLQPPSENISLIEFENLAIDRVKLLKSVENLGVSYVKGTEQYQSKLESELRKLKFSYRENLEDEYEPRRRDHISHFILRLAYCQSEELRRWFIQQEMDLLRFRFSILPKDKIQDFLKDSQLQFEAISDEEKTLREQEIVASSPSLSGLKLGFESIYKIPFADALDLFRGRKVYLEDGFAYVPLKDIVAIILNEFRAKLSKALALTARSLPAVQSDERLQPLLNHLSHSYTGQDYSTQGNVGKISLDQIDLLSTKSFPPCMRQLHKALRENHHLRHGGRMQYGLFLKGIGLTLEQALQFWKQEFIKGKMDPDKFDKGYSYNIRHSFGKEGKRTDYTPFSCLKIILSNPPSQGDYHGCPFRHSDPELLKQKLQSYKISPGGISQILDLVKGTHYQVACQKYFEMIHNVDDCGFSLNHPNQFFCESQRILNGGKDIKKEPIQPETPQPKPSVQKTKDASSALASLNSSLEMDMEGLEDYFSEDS
# Sequence of UniProt P11309 (P11309 whole entry, looked up): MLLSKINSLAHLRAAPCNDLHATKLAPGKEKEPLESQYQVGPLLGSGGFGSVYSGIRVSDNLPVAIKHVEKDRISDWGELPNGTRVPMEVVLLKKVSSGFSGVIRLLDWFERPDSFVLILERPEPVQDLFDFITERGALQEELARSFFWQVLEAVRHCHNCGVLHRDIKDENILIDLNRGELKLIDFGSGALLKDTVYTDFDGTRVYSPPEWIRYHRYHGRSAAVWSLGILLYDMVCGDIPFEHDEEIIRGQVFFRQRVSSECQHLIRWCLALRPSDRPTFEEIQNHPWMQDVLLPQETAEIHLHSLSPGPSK
# Sequence of UniProt O15031 (O15031 whole entry, looked up): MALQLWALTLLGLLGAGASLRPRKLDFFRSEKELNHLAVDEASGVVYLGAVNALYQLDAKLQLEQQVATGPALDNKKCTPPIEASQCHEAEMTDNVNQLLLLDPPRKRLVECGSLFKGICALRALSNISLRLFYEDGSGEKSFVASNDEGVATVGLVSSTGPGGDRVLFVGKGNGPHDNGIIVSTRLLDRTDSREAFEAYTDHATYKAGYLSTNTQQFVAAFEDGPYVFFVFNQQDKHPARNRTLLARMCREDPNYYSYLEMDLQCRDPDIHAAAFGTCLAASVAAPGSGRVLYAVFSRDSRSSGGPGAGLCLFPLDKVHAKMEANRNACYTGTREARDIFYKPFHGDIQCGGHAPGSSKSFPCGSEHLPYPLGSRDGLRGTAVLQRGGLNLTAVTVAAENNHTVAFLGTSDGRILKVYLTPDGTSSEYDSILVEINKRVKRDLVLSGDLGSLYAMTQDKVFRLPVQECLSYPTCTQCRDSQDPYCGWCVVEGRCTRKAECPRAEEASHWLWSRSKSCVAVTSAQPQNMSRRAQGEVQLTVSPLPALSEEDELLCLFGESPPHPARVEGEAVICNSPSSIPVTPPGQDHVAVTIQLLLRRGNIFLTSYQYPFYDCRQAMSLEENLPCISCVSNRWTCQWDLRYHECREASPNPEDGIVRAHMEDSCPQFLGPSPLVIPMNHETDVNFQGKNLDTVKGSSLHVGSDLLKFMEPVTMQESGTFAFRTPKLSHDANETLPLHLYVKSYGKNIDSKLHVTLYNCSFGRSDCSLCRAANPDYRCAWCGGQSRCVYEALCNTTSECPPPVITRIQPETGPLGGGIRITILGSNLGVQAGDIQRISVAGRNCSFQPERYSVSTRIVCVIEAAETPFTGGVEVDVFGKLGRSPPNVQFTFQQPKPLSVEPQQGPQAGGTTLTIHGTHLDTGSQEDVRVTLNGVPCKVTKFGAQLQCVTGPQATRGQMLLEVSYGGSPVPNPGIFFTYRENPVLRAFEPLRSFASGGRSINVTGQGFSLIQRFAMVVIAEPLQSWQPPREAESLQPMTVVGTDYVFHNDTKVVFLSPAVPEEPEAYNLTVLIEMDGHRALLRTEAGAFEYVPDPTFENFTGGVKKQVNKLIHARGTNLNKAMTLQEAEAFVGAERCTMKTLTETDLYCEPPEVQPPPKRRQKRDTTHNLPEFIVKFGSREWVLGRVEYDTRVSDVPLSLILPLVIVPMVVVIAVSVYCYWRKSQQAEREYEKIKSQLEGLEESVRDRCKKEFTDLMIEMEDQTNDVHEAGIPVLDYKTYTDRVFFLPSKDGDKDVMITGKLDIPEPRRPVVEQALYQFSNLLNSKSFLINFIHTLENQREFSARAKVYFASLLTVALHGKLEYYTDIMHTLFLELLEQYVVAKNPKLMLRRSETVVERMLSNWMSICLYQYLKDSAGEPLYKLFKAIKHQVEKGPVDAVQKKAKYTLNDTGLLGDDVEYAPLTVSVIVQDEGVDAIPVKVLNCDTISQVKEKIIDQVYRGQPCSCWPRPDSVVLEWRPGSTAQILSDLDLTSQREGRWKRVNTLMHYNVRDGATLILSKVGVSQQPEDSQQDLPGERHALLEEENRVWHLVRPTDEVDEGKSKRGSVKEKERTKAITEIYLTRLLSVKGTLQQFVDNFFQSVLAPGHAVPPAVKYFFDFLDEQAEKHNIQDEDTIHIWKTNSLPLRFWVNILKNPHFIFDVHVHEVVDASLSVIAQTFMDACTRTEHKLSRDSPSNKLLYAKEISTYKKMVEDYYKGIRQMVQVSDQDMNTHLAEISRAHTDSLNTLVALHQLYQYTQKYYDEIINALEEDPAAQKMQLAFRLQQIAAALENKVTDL
# Sequence of UniProt Q9BUL8 (Q9BUL8 whole entry, looked up): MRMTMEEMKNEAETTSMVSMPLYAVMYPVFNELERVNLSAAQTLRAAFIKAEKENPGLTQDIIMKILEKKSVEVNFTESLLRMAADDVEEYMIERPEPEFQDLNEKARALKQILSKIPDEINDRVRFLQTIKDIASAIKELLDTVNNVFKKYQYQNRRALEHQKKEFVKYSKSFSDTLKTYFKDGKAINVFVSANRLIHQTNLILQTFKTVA
Target,log2 fold change [1],log2 fold change [2],log2 fold change [3],log2 fold change [4],log2 fold change [5],log2 fold change [6],log2 fold change [7],log2 fold change [8],log2 fold change [9],log2 fold change [10]
PDXDC1 (UniProt Q6P996),-0.012,0.008,-0.095,0.034,0.013,-0.005,0.024,-0.011,-0.024,-0.006
PPFIA2 (UniProt O75334),0.019,-0.005,0.02,-0.004,0.065,0.012,-0.006,0.02,-0.074,-0.022
PIK3C3 (UniProt Q8NEB9),0.014,-0.059,0.004,0.017,0.025,0.009,0.053,-0.084,0.015,0.081
PTK2 (UniProt Q05397),-0.018,-0.009,0.045,-0.031,-0.045,-0.02,0.271,0.32,-0.045,0.22
PRIM2 (UniProt P49643),0.05,-0.12,0.032,0.007,-0.006,0.011,0.005,-0.016,0.017,0.027
POLR2B (UniProt P30876),0.031,0.019,-0.014,0.012,-0.016,-0.008,-0.024,0.002,-0.004,-0.007
POLR3E (UniProt Q9NVU0),0.003,0.003,-0.007,0.017,0.005,0.006,-0.001,-0.03,-0.007,-0.016
PRKDC (UniProt P78527),0.021,-0.064,-0.029,0.135,0.927 (active),0.037,0.068,0.122,-0.041,0.02
PRKD2 isoform 3 (UniProt Q9BZL6),0.085,-0.047,0.031,-0.112,0.028,0.014,-0.037,-0.175,-0.009,0.021
PI4K2A (UniProt Q9BTU6),-0.013,-0.005,-0.041,0.021,-0.003,0.02,0.063,0.002,0.058,0.003
PMS2 (UniProt P54278),0.036,0.012,-0.058,-0.005,-0.015,-0.028,-0.032,-0.013,0.012,0.001
PTPN23 (UniProt Q9H3S7),0.017,-0.029,0.016,-0.01,-0.023,0.008,-0.028,-0.013,-0.003,-0.004
POMP (UniProt Q9Y244),0.058,-0.022,-0.001,0.05,-0.003,-0.024,-0.08,-0.099,0.048,-0.023
PTGR2 (UniProt Q8N8N7),0.01,0.064,0.001,0.065,-0.041,0.054,0.016,0.015,0.001,-0.035
PPOX (UniProt P50336),-0.044,0.532 (active),0,-0.015,-0.04,0.025,0.014,0,-0.041,-0.016
PRC1 (UniProt O43663),0.026,0.027,0.013,-0.026,-0.004,0.059,-0.054,-0.011,0.126,0.008
PPP2R5C isoform 4 (UniProt Q13362),0.025,-0.048,-0.054,-0.012,-0.009,0.044,-0.01,0.046,0.08,0.002

Target,log2 fold change [1],log2 fold change [2],log2 fold change [3],log2 fold change [4],log2 fold change [5],log2 fold change [6],log2 fold change [7],log2 fold change [8],log2 fold change [9],log2 fold change [10]
PLXNB2 (UniProt O15031),-0.014,-0.027,-0.013,-0.04,-0.037,0.005,-0.018,-0.017,0.049,0.004
PIM1 isoform 2 (UniProt P11309),0.118,-0.106,-0.164,0.028,0.238,0.123,-0.034,-0.077,0.02,-0.076
PHKA2 (UniProt P46019),0.048,-0.051,0.032,0.052,0.044,-0.058,0.012,0.027,0.033,0.03
PKP3 isoform 2 (UniProt Q9Y446),0.063,-0.011,0.042,0.009,0.006,-0.011,-0.02,-0.011,-0.013,0.015
PRAME (UniProt P78395),0.02,-0.056,-0.001,-0.027,-0.037,0.013,-0.043,-0.004,0.007,-0.008
PCBD2 (UniProt Q9H0N5),-0.012,-0.033,0.044,-0.022,0.079,0.005,-0.014,-0.018,-0.015,-0.01
PDCD10 (UniProt Q9BUL8),-0.029,-0.001,-0.009,-0.049,-0.028,-0.007,0.087,0.035,-0.025,-0.012
PIK3R2 (UniProt O00459),-0.022,-0.02,-0.008,0.097,0.251,-0.09,0.047,0.068,-0.059,-0.01
PITRM1 isoform 2 (UniProt Q5JRX3),-0.035,0.011,0.077,0.04,-0.037,-0.025,0.009,0.016,0.024,-0.015
PYURF (UniProt Q96I23),-0.019,0.113,0.117,0.056,0.087,-0.09,-0.108,0.035,0.07,-0.086
PHGDH (UniProt O43175),0.033,0.155,0.05,-0.222,-0.092,-0.012,0.04,0.045,0.021,0.011
PLEKHA5 isoform 6 (UniProt Q9HAU0),-0.007,-0.021,0.016,-0.058,0.087,-0.021,-0.007,-0.002,-0.04,0.019
POLR2F (UniProt P61218),-0.05,-0.272,0.069,-0.091,0.033,0.076,0.01,0.101,0.019,-0.052
PRIM1 (UniProt P49642),-0.004,0.061,-0.011,-0.01,-0.03,0.02,0,-0.006,0.002,0.003
PRKACA (UniProt P17612),-0.033,-0.056,0.049,0.016,-0.015,-0.015,0.034,0.234,0.34,0.015
PTK2B (UniProt Q14289),0.024,-0.012,0.001,-0.012,-0.053,0.027,0.066,0.067,-0.068,0.077
PTS (UniProt Q03393),-0.018,-0.112,-0.018,0.034,0.001,0.074,-0.023,-0.069,0.002,0.028

# Reference: the supplement of paper PMC10849652
